This passage reports growth results from the supplement of paper PMC12494721.

Each structure is given as a SMILES string. Structures can show the parent of a compound that is named as a salt.

The subject of the first experiment is Klebsiella aerogenes DSM 30053. Description: growth (OD595) fold change vs plate DMSO controls (fold change (ratio)); higher = more growth. To be noted: 20 µM; incubation time: 27 h, anaerobic, 37 °C. The method, boiled down: (§1)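 Shaken 96-well cultures in mGAM, grown anaerobically for 27 h at 37 °C, were read at 595 nm. OD came from blank-subtracted readings, corrected for background with 20 µM compound solutions in water and scaled by a calibration factor of 5. Growth is the fold change versus the plate's median DMSO control. Values average 2 biological replicates, and any fold change above 1.5 is NA.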
Take `CCCC(C)(COC(N)=O)COC(=O)NC(C)C` (centres undefined) [Carisoprodol]: the growth came to 1.01.
As for `CCC1(c2cccc(O)c2)CCCCN(C)C1` (centres undefined) [Meptazinol hydrochloride], the growth amounted to 1.02.
Same read-out and setting: then `CC(C)(C)NCC(O)c1ccccc1Cl` (centres undefined) [Tulobuterol hydrochloride], with 1; and `C[C@]12CCC(=O)C(O)=C1CC[C@@H]1[C@@H]2CC[C@]2(C)C(=O)CC[C@@H]12` [Formestane], with 0.974; and `C=C(C)[C@@H]1[C@H]2OC(=O)[C@@H]1[C@]1(O)C[C@H]3O[C@]34C(=O)O[C@H]2[C@]14C` [Picrotoxinin], with 1.04.
On to `CCOc1cc(Oc2ccc(C(F)(F)F)cc2Cl)ccc1[N+](=O)[O-]`, for which the growth came out at 1.
With `O=C(O)C(F)(F)C(F)(F)C(F)(F)C(F)(F)C(F)(F)C(F)(F)C(F)(F)C(F)(F)C(F)(F)F` [PFDeA (Perfluorodecanoic acid)], the growth was found to be 1.04.
For `CC[C@@H](CO)NC(=O)[C@@H]1C=C2c3cccc4[nH]cc(c34)C[C@H]2N(C)C1` [Methylergometrine maleate], the growth was found to be 1.
In the case of `O=C(O)C(F)(F)C(F)(F)C(F)(F)C(F)(F)C(F)(F)C(F)(F)C(F)(F)F` [PFOA (Perfluorooctanoic acid)], the growth was 0.999.
The same measure, in the same setting: then `COc1ccc2c(c1)[C@]13CCCC[C@@H]1[C@H](C2)N(C)CC3` [Dextromethorphan hydrobromide monohydrate], with 1.05; and `CCOP(=S)(OCC)Oc1cc(C)nc(C(C)C)n1`, with 0.998.
With `CC(=O)NC1CCSC1=O` (centres undefined) [Citiolone], the growth was found to be 1.07.
Still for that read-out and setting: to `CCCCN(CCCC)N=O` [DBNA (N-nitrosodibutylamine)] belongs 0.673.
For `CC[C@H](C)[C@H]1O[C@]2(C=C[C@@H]1C)C[C@@H]1C[C@@H](C/C=C(\C)[C@@H](O[C@H]3C[C@H](OC)[C@@H](O[C@H]4C[C@H](OC)[C@@H](O)[C@H](C)O4)[C@H](C)O3)[C@@H](C)/C=C/C=C3\CO[C@@H]4[C@H](O)C(C)=C[C@@H](C(=O)O1)[C@]34O)O2.CO[C@H]1C[C@H](O[C@H]2[C@H](C)O[C@@H](O[C@@H]3/C(C)=C/C[C@@H]4C[C@@H](C[C@]5(C=C[C@H](C)[C@@H](C(C)C)O5)O4)OC(=O)[C@@H]4C=C(C)[C@@H](O)[C@H]5OC/C(=C\C=C\[C@@H]3C)[C@]54O)C[C@@H]2OC)O[C@@H](C)[C@@H]1O`, the growth was 1.05.
For the molecule `C=CCC1(CC(C)C)C(=O)NC(=O)NC1=O` [Butalbital], the growth worked out at 0.966.
Same read-out and setting: to `NCC(CC(=O)O)c1ccc(Cl)cc1` (centres undefined) [Baclofen] belongs 1; to `N#Cc1cc(Br)c(O)c(Br)c1`, 0.928; to `N#CC(CCc1ccc(Cl)cc1)(Cn1cncn1)c1ccccc1` (centres undefined), 0.94.
With `CN(C)C(=O)Oc1ccc[n+](C)c1` [Pyridostigmine iodide], the growth turned out to be 1.
For the molecule `CC(C)C[C@H](CN)CC(=O)O` [Pregabalin], the growth was determined as 0.982.
Take `Clc1ccc(C(OCCN2CCCCC2)c2ccccc2)cc1` (centres undefined) [Cloperastine hydrochloride]: the growth was 1.06.
For `O=[N+]([O-])c1ccc2ccc3cccc4ccc1c2c34` [1-Nitropyrene], the growth stood at 1.
For `COCC(=O)N(c1c(C)cccc1C)C(C)C(=O)OC` (centres undefined), the growth amounted to 1.04.
With `CCCN1C[C@H](CSC)C[C@@H]2c3cccc4[nH]cc(c34)C[C@H]21` [Pergolide mesylate], the growth was 0.998.
In the case of `COc1cc(OC)nc(NC(=O)NS(=O)(=O)c2ncccc2C(=O)N(C)C)n1`, the growth turned out to be 1.02.
As to `CNC(C)(C)Cc1ccccc1` [Mephentermine hemisulfate], the growth was determined as 0.99.
Take `CC1(C)C(C=C(Cl)Cl)C1C(=O)OC(C#N)c1ccc(F)c(Oc2ccccc2)c1` (mixture of isomers): the growth was found to be 0.965.
For the molecule `CCC1(CC)C(=O)C=CNC1=O` [Pyrithyldione], the growth is 1.04.
`COP(=S)(OC)Oc1nc(Cl)c(Cl)cc1Cl`: the growth was 1.02.
Turning to `Nc1nc(N)nc(NC2CC2)n1` [Cyromazine], the growth was found to be 1.01.
On the same count and under the same terms, then `ClC1C(Cl)C(Cl)C(Cl)C(Cl)C1Cl` (centres undefined), with 1; and `CCCN(CCC)C(=O)SCc1ccccc1`, with 1.03.
As to `Cc1ccccc1[N+](=O)[O-]` [2-Nitrotoluene], the growth stood at 0.968.
Turning to `c1cc2ccc3cccc4ccc(c1)c2c34` [Pyrene], the growth worked out at 0.997.
Regarding `COc1cccc(C2(O)CCCCC2CN(C)C)c1` (centres undefined) [Tramadol hydrochloride], the growth worked out at 0.985.
Turning to `NC(=O)CN1CC(O)CC1=O` (centres undefined) [Oxiracetam], the growth turned out to be 0.98.
For `O=C(NC(=O)c1c(F)cccc1F)Nc1ccc(Cl)cc1`, the growth came out at 1.02.

In another experiment the test system is Ruminococcus gnavus DSM 108212. The description is as above. To be noted: 20 µM; incubation time: 27 h, anaerobic, 37 °C. In outline: as §1
In the case of `CCCC(C)(COC(N)=O)COC(=O)NC(C)C` (centres undefined) [Carisoprodol], the growth is 0.919.
With `CCC1(c2cccc(O)c2)CCCCN(C)C1` (centres undefined) [Meptazinol hydrochloride], the growth was 1.01.
The same measure, in the same setting: to `CC(C)(C)NCC(O)c1ccccc1Cl` (centres undefined) [Tulobuterol hydrochloride] belongs 0.927.
Regarding `C[C@]12CCC(=O)C(O)=C1CC[C@@H]1[C@@H]2CC[C@]2(C)C(=O)CC[C@@H]12` [Formestane], the growth amounted to 1.13.
Turning to `C=C(C)[C@@H]1[C@H]2OC(=O)[C@@H]1[C@]1(O)C[C@H]3O[C@]34C(=O)O[C@H]2[C@]14C` [Picrotoxinin], the growth was 1.15.
As for `CCOc1cc(Oc2ccc(C(F)(F)F)cc2Cl)ccc1[N+](=O)[O-]`, the growth worked out at 0.995.
With `O=C(O)C(F)(F)C(F)(F)C(F)(F)C(F)(F)C(F)(F)C(F)(F)C(F)(F)C(F)(F)C(F)(F)F` [PFDeA (Perfluorodecanoic acid)], the growth was found to be 1.24.
Turning to `CC[C@@H](CO)NC(=O)[C@@H]1C=C2c3cccc4[nH]cc(c34)C[C@H]2N(C)C1` [Methylergometrine maleate], the growth was 1.11.
For `O=C(O)C(F)(F)C(F)(F)C(F)(F)C(F)(F)C(F)(F)C(F)(F)C(F)(F)F` [PFOA (Perfluorooctanoic acid)], the growth turned out to be 0.985.
With `COc1ccc2c(c1)[C@]13CCCC[C@@H]1[C@H](C2)N(C)CC3` [Dextromethorphan hydrobromide monohydrate], the growth was 0.761.
As to `CCOP(=S)(OCC)Oc1cc(C)nc(C(C)C)n1`, the growth came to 1.15.
Same read-out and setting: then `CC(=O)NC1CCSC1=O` (centres undefined) [Citiolone], with 1.
With `CCCCN(CCCC)N=O` [DBNA (N-nitrosodibutylamine)], the growth came out at 0.238.
Still for that read-out and setting: to `CC[C@H](C)[C@H]1O[C@]2(C=C[C@@H]1C)C[C@@H]1C[C@@H](C/C=C(\C)[C@@H](O[C@H]3C[C@H](OC)[C@@H](O[C@H]4C[C@H](OC)[C@@H](O)[C@H](C)O4)[C@H](C)O3)[C@@H](C)/C=C/C=C3\CO[C@@H]4[C@H](O)C(C)=C[C@@H](C(=O)O1)[C@]34O)O2.CO[C@H]1C[C@H](O[C@H]2[C@H](C)O[C@@H](O[C@@H]3/C(C)=C/C[C@@H]4C[C@@H](C[C@]5(C=C[C@H](C)[C@@H](C(C)C)O5)O4)OC(=O)[C@@H]4C=C(C)[C@@H](O)[C@H]5OC/C(=C\C=C\[C@@H]3C)[C@]54O)C[C@@H]2OC)O[C@@H](C)[C@@H]1O` belongs 1.05; to `C=CCC1(CC(C)C)C(=O)NC(=O)NC1=O` [Butalbital], 0.589.
The same measure, in the same setting: to `NCC(CC(=O)O)c1ccc(Cl)cc1` (centres undefined) [Baclofen] belongs 1.33; to `N#Cc1cc(Br)c(O)c(Br)c1`, 0.963; to `N#CC(CCc1ccc(Cl)cc1)(Cn1cncn1)c1ccccc1` (centres undefined), 1.14.
`CN(C)C(=O)Oc1ccc[n+](C)c1` [Pyridostigmine iodide]: the growth turned out to be 0.901.
Take `CC(C)C[C@H](CN)CC(=O)O` [Pregabalin]: the growth worked out at 0.865.
As for `Clc1ccc(C(OCCN2CCCCC2)c2ccccc2)cc1` (centres undefined) [Cloperastine hydrochloride], the growth amounted to 0.788.
As for `O=[N+]([O-])c1ccc2ccc3cccc4ccc1c2c34` [1-Nitropyrene], the growth stood at 0.914.
With `COCC(=O)N(c1c(C)cccc1C)C(C)C(=O)OC` (centres undefined), the growth was determined as 1.02.
The same measure, in the same setting: to `CCCN1C[C@H](CSC)C[C@@H]2c3cccc4[nH]cc(c34)C[C@H]21` [Pergolide mesylate] belongs 0.982; to `COc1cc(OC)nc(NC(=O)NS(=O)(=O)c2ncccc2C(=O)N(C)C)n1`, 1.22.
On to `CNC(C)(C)Cc1ccccc1` [Mephentermine hemisulfate], for which the growth was found to be 0.991.
As to `CC1(C)C(C=C(Cl)Cl)C1C(=O)OC(C#N)c1ccc(F)c(Oc2ccccc2)c1` (mixture of isomers), the growth is 1.
Take `CCC1(CC)C(=O)C=CNC1=O` [Pyrithyldione]: the growth amounted to 0.877.
As to `COP(=S)(OC)Oc1nc(Cl)c(Cl)cc1Cl`, the growth turned out to be 1.01.
The same measure, in the same setting: then `Nc1nc(N)nc(NC2CC2)n1` [Cyromazine], with 1.03.
As for `ClC1C(Cl)C(Cl)C(Cl)C(Cl)C1Cl` (centres undefined), the growth is 1.14.
As to `CCCN(CCC)C(=O)SCc1ccccc1`, the growth is 0.973.
With `Cc1ccccc1[N+](=O)[O-]` [2-Nitrotoluene], the growth is 0.984.
With `c1cc2ccc3cccc4ccc(c1)c2c34` [Pyrene], the growth was 0.936.
On to `COc1cccc(C2(O)CCCCC2CN(C)C)c1` (centres undefined) [Tramadol hydrochloride], for which the growth was found to be 1.12.
The same measure, in the same setting: to `NC(=O)CN1CC(O)CC1=O` (centres undefined) [Oxiracetam] belongs 0.915; to `O=C(NC(=O)c1c(F)cccc1F)Nc1ccc(Cl)cc1`, 0.975.
